Screening data from PubChem.
A3A deaminase – inhibitors of human APOBEC3A DNA deaminase | P31941 | recombinant A3A, FAM/TAMRA ssDNA deamination fluorescence | inhibition, % at 20 µM | hit rate 0.41% among 330,000 | AID 493011;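 active means at least 40% inhibition at 20 µM here, with at most 30% in a related deaminase screen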;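 further: plate controls were A3A with DMSO for no effect and wells lacking A3A enzyme for full effect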
Target sequence (P31941 whole entry, looked up): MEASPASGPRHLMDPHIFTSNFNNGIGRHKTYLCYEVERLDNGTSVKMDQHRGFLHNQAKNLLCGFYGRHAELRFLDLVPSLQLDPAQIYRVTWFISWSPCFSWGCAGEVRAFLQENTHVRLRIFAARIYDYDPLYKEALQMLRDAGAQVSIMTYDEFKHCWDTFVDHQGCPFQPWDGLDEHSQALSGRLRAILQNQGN
PfGluPho inh – PfG6PD (Plasmodium falciparum) enzyme inhibition | PfGluPho enzyme, NADPH resazurin-diaphorase fluorescence | inhibition, % at 20 µM | hit rate 0.78% among 350,000;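 active means inhibition reaching at least a set limit at 20 µM in the primary screen, cut at about 59% in these data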;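 further: 0% = DMSO wells with substrate and 100% = DMSO wells lacking glucose-6-phosphate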
A3G deaminase – blocks human APOBEC3G single-stranded DNA deamination; hit rate 0.28% among 330,000; Q9HC16; recombinant A3G, ssDNA deamination FAM/TAMRA fluorescence; inhibition, % at 20 µM; AID 493012;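 active means inhibition of at least 40% at 20 µM, with no more than 30% in the related APOBEC3A deaminase screen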;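 further: plate controls were DMSO wells with A3G for no effect and wells lacking A3G enzyme for full effect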
Target sequence (Q9HC16 whole entry, looked up): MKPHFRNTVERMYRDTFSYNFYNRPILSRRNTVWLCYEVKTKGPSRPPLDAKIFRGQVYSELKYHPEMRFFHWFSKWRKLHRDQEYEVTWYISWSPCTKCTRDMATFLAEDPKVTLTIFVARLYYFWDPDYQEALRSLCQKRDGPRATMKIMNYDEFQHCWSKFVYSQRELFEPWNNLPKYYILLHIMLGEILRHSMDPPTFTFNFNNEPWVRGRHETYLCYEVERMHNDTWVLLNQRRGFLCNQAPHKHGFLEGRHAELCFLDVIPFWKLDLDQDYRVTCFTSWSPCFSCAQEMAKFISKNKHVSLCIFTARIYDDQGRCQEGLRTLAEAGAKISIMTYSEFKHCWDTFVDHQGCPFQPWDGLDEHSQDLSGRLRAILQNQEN
PfM18AAP inh – PfM18AAP enzyme inhibition. inhibition, % at 7.35 µM. recombinant PfM18AAP, H-Glu-NHMec fluorogenic cleavage. AID 1822. hit rate 1.2% among 290,000;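 active means inhibition above the campaign mean inhibition over all tested compounds plus 3 SD, cut at about 28% in these data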;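 further: 0% = plate median of test compound wells and 100% = 2 mM ZnCl2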
CR mimetic SO – yeast age-related superoxide inhibition as caloric restriction mimetic; AID 2690; S. cerevisiae aged cells, superoxide DHE fluorescence; hits give low values; superoxide response (% of plate mean), % at 10 µM; hit rate 0.18% among 330,000;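 active means superoxide response under a set limit, about three screen SD below normal, cut at about 65% in these data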;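 further: yeast aged for seven days with compound at 30 °C before DHE staining; 100% = average MFI of all compound-treated wells on the plate with controls excluded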
Superoxide pick – yeast aging superoxide inhibition, cherry pick confirmation; shares compounds with CR mimetic SO; S. cerevisiae aging, superoxide DHE fluorescence; hits give low values; hit rate 1% among 850; superoxide response (% of plate), % at 10 µM;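 active means superoxide signal below 65% of the plate average of sample wells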;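 further: cells aged with compound for 7 days at 30 degrees C before staining; 100% equals mean DHE fluorescence of all compound wells on the plate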
DHE counter – compound alters DHE oxidation or fluorescence in yeast; shares compounds with CR mimetic SO; S. cerevisiae BY4741, flow cytometry; hits give low values; fluorescence response, % at 10 µM; 850 tested, under 10 active; AID 435000;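 active means fluorescence response below 15%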;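 further: percent of the mean fluorescence averaged over all compound wells on the plate; lower means stronger quenching of DHE signal or ROS scavenging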
A3A conf – confirmation of human APOBEC3A DNA deaminase inhibitors | shares compounds with A3A deaminase | recombinant A3A, ssDNA deaminase UDG fluorescence assay | inhibition, % at 20 µM | hit rate 63% among 1,400 | AID 493151;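 active means inhibition reaching a set limit, 80% of the first screen's cutoff, at 20 µM in any replicate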;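 further: plate controls were DMSO wells with A3A for no effect and wells lacking A3A enzyme for full effect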
UDG ctr A3A – counter-screen for APOBEC3A inhibitors: UDG. shares compounds with A3A deaminase. inhibition, % at 20 µM. 1,000 tested, under 10 active. UDG counterscreen, FAM/TAMRA uracil oligo fluorescence. AID 504714; call rule not given here
APOBEC3G confirm – APOBEC3G (human) deaminase inhibition, confirmed. shares compounds with A3G deaminase. recombinant A3G ssDNA deaminase, UDG/FAM-TAMRA fluorescence. inhibition, % at 20 µM. hit rate 72% among 890;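 active means inhibition reaching a set limit in any replicate at 20 µM, the limit being 80% of the first screen's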
UDG ctr A3G – E. coli UDG inhibition in APOBEC3G counter-screen; shares compounds with A3G deaminase; UDG counterscreen, FAM/TAMRA oligo fluorescence; inhibition, % at 20 µM; 710 tested, under 10 active; AID 504715;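 active means compounds giving 40% or more inhibition at 20 µM in any one of the three replicates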;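 further: plate controls were DMSO wells with UDG and oligo for no effect and DMSO wells lacking both for full effect; inhibitors lower the FAM signal released by uracil excision and alkaline cleavage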
PfG6PD confirm – confirmation of Plasmodium falciparum G6PD inhibitors | AID 504753 | recombinant PfGluPho, NADPH-diaphorase-resazurin fluorescence | inhibition, % at 20 µM | shares compounds with PfGluPho inh | hit rate 34% among 2,400;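 active means inhibition of at least 50% at 20 µM in any single replicate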;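 further: 0% = DMSO with substrate and 100% = DMSO lacking glucose-6-phosphate substrate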
* marks the source's active call; other numbers are inactive results; nt = not tested or not shown; ! = a repeat was not active. Only some compounds are listed: those with a hit (about 2.4% of all), similar ones and a draw of the others.

SMILES	A3A deaminase	PfGluPho inh	A3G deaminase	PfM18AAP inh	CR mimetic SO	Superoxide pick	DHE counter	others
CCC(C(=O)Nc1cccc(C(=O)O)c1C)c1ccccc1 (stereo unspecified)	-0.8	-22.3	-8.6	4.0	94.2	nt	nt
NC(=S)N/N=C/c1ccc(-c2cc(Cl)cc(Cl)c2)o1	1.2	25.1	1.7	0.8	120.1	nt	nt
COc1cc(/C=C/C(=O)O)cc(S(=O)(=O)Nc2ccc(F)cc2)c1OC	0.7	2.3	1.4	-1.4	96.5	nt	nt
O=C(Cn1ccc2ccccc2c1=O)NCC(=O)N1CCN(c2ccccc2F)CC1	-2.2	0.6	-6.7	0.9	110.5	nt	nt
Cc1ccc(N=Nc2c(=O)[nH]n3c(C)cc(C)nc23)cc1	-5.3	-7.3	6.8	2.2	92.4	nt	nt
CCCCn1c(N)c(N(CCC(C)C)C(=O)c2ccc(N3CCCC3=O)cc2)c(=O)[nH]c1=O	42.7*	9.6	-0.8	nt	101.4	nt	nt	A3A conf=18.2;UDG ctr A3A=3.2
C[C@H](CO)N1C[C@H](C)[C@@H](CN(C)C(=O)Nc2ccc(C(F)(F)F)cc2)Oc2c(NC(=O)Nc3ccccc3)cccc2C1=O	2.0	21.6	0.8	nt	117.2	nt	nt
COc1ccc(F)cc1S(=O)(=O)Nc1ccc(C)cc1	-5.4	63.4*	-5.4	4.9	97.8	102.8	91.8	PfG6PD confirm=36.8
Cc1ccc(S(=O)(=O)CS(=O)(=O)c2ccc(C)cc2)cc1	nt	5.0	nt	nt	nt	nt	nt
Cc1ccc(-c2csc(NC(=O)c3ccc(F)cc3)c2C(=O)O)cc1	-5.1	88.3*	-4.9	5.7	64.5*	86.7	104.9	PfG6PD confirm=44.2
C=CCNC(=O)c1ccccc1NC(=O)c1ccccc1N(C)S(C)(=O)=O	44.4*	12.8	5.2	0.5	90.9	nt	nt	A3A conf=3.8
COc1cc(/C=C2\SC(=S)N(C(C(=O)O)c3ccccc3)C2=O)ccc1O (stereo unspecified)	-2.0	-45.8	-2.6	22.5	111.5	nt	nt
CC(=O)Nc1ccc(Nc2nnc(-c3ccc(C)c(S(N)(=O)=O)c3)c3ccccc23)cc1	60.9*	9.5	-8.9	3.1	90.2	105.9	89.9	A3A conf=-0.7;UDG ctr A3A=-2.3
C=CCNc1ncnc2c1cnn2-c1ccc(C)cc1C	-3.1	19.0	-1.0	3.0	97.5	100.9	97.9
CCN(CC)c1ccc2nc3ccccc3[n+](CC)c2c1	78.7*	14.2	22.9	0.8	65.0*	81.7	107.6	A3A conf=81.9*;UDG ctr A3A=2.6
COc1ccc2nc3ccccc3nc2c1N	-1.6	70.5*	7.8	7.6	48.6*	57.1*	94.5	PfG6PD confirm=13.6
CC(=O)c1ccc(NC(=O)C(C)OC(=O)CCCN=C2NS(=O)(=O)c3ccccc32)cc1 (stereo unspecified)	3.6	0.5	6.5	nt	98.6	nt	nt
OCCOCCn1c2ccccc2c2ccccc21	-3.4	-20.6	-6.7	1.8	79.6	95.0	91.9
CC(C)OC(=O)c1ccc2nc3ccccc3nc2c1	-0.8	10.2	63.8*	3.3	53.1*	82.7	101.2	APOBEC3G confirm=-2.0;UDG ctr A3G=1.5
N#CC1(NC(=O)CN2C(=O)NC(c3ccccc3)(c3ccccc3)C2=O)CCCC1	0.6	10.3	-7.5	nt	108.9	nt	nt
Cc1cccc(N2CCN(C(=O)CCc3nc4ccccc4c(=O)[nH]3)CC2)c1C	-0.4	14.5	-7.2	nt	103.8	nt	nt
O=c1cc(O)c2c(=O)n(-c3ccccc3)c3ccccc3c2o1	8.9	-3.8	28.4	-6.2	75.3	95.5	94.8
CCc1nonc1NC(=O)c1oc2c(C)c(C)ccc2c1C	-3.6	9.6	-2.4	0.9	42.9*	98.2	89.4
O=C(CN1CCN(CC(=O)Nc2ccccc2Cl)CC1)Nc1ccc(F)c(F)c1	3.0	-3.1	-1.5	5.3	43.5*	95.5	93.9
CNCCCNC(=O)c1ccc(/C=N/O)nc1	0.4	-0.5	-6.8	1.7	94.7	nt	nt
SMILES	A3A deaminase	PfGluPho inh	A3G deaminase	PfM18AAP inh	CR mimetic SO	Superoxide pick	DHE counter	others
CCS(=O)(=O)N1CCc2nc(-c3ccccc3)sc2C1	-4.6	12.1	-9.0	-11.9	45.8*	99.2	92.6
Cc1cccc(NC(=O)CCOc2ccccc2)c1C	-3.4	-8.8	-6.0	4.5	92.9	nt	nt
COc1ccc2c3c(cccc13)N(C)N=C2C	26.1	57.0	44.7*	-4.7	59.0*	73.8	94.9	APOBEC3G confirm=40.4*
COc1ccc(CC(=O)Nc2cccc(/C(C)=N/NC(=O)c3cccc([N+](=O)[O-])c3)c2)cc1	71.5*	-7.0	0.7	-3.1	104.0	nt	nt	A3A conf=1.0
CCCCn1c(N)c(N(CCC(C)C)C(=O)C2CC(=O)N(c3ccc4c(c3)OCCO4)C2)c(=O)[nH]c1=O (stereo unspecified)	12.2	-10.9	-2.3	5.4	103.2	nt	nt
Cn1c(=O)n(C)c2cc(C(N)=O)ccc21	-0.8	-0.3	-4.8	-3.0	96.9	nt	nt
Cc1ccc2nc(NC(=O)C3CCN(S(=O)(=O)c4cc([N+](=O)[O-])ccc4Cl)CC3)sc2c1	42.2*	9.0	14.0	1.9	101.7	nt	nt	A3A conf=25.4
CCCc1cc(C(=O)Nc2cccc([N+](=O)[O-])c2)cs1	-0.8	81.5*	-3.0	-15.1	64.9*	95.4	98.5	PfG6PD confirm=11.7
[O-][n+]1c(/C=C/c2ccccc2)ccc2ccccc21	-3.6	8.6	-5.7	5.0	96.7	nt	nt
CCOc1ccc2c(c1)C(C)=CC(C)(C)N2	-2.1	89.7*	-7.5	nt	65.4*	102.9	89.5	PfG6PD confirm=33.0
Cc1cc(Br)ccc1NC(=O)CN1CCN(c2ccccn2)CC1	-3.5	0.1	-8.0	-0.5	106.5	95.7	91.3
Cc1occc1C(=O)Nc1ccc(Br)cc1F	2.3	6.0	-0.5	-12.3	101.2	nt	nt
COc1cc(OC)cc(C(=O)NCC(=O)OC2CCCCC2=O)c1 (stereo unspecified)	-1.5	-0.1	-9.0	nt	98.0	nt	nt
COc1ccccc1N=Nc1[nH]c2ccc(C)cc2c1O	66.3*	22.7	6.4	-6.4	103.7	nt	nt	A3A conf=53.0*;UDG ctr A3A=-0.2
O=C1c2c(O)ccc(O)c2C(=O)c2c(NCCNCCO)ccc(NCCNCCO)c21	100.2	62.3*!	90.9	nt	32.7*	45.8*	14.2*	PfG6PD confirm=10.8
CC(=O)C1=C(O)C(=O)N(CCc2ccccc2)C1c1ccccc1[N+](=O)[O-] (stereo unspecified)	0.7	-8.8	3.2	0.0	58.6*	107.2	96.8
CCCCCc1ccc(OCCCC[n+]2ccc(C)cc2)c(CCCCC)c1	-2.9	3.9	-8.5	5.1	116.6	84.8	96.0
O=C(CCNC(=O)C1CCN(S(=O)(=O)c2ccc(F)cc2)CC1)NCc1ccncc1	-7.0	4.2	-5.4	0.3	87.3	nt	nt
